In PubChem BioAssay:
Activity calls are given as the source filed them. Unless noted, no rule for the calls is given here.

Legend:
[1] = test system: Wnt5a (protein binding on small-molecule microarray); assay: Wnt5a binders on small-molecule microarray, primary screen, biophysical, 635/667 nm fluorescence (AID 1142); settings: 635 nm fluorescence, higher = more signal;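 also: fluorescence read at 667 nm with signal to noise per printed feature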
[2] = cell viability in Huh7 cells, primary screen, cytotoxicity control for HCV replication inhibitor project, CellTiter-Glo luminescence, basal, 48 h (AID 1143); settings: Huh7 HCV replicon, higher = more signal, called active from +8 up or from −8 down;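 also: Huh7 hepatoma cells carrying a hepatitis C replication reporter with no stimulus; test concentration not given here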
[3] = P. aeruginosa biofilm formation inhibitors, primary screen, PAO1 strain, BacTiter-Glo luminescence, LB-PBS (AID 1144); settings: 12 h, higher = more signal
[4] = CREB reporter modulators without forskolin, primary screen, cell-based, PC12, CRE-LacZ reporter, unstimulated (AID 1145); settings: no forskolin, luminescence, 4.5 h, higher = more signal, called active from +8 up or from −8 down
[5] = CREB reporter modulators under forskolin, primary screen, cell-based, PC12, CRE-LacZ reporter, forskolin-stimulated (AID 1146); settings: luminescence, 4.5 h, higher = more signal, called active from +8 up or from −8 down;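 also: PC12 cells with 6xCRE LacZ reporter stimulated by forskolin 10 µM; beta-galactosidase reporter signal reflecting CREB driven transcription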
[6] = molecular target: Streptavidin (Streptomyces avidinii) (UniProt P22629); assay: streptavidin binders on small-molecule microarray, primary screen, artefact control for SMM compound annotation, biophysical, 635/667 nm fluorescence (AID 1147); settings: streptavidin binding, higher = more signal;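 also: signal reflects streptavidin binding to arrayed compounds as a control protein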
[7] = small-molecule binders of probe aInhba, primary screen, biochemical, small-molecule microarray, 635/667 nm fluorescence (AID 1148); settings: higher = more signal;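 also: score merges 667nm spot fluorescence with signal-to-noise for antibody binding to printed compounds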
[8] = molecular target: Torsin-1A (Homo sapiens) (UniProt O14656); assay: torsin A binders from cell lysate, primary screen, small-molecule microarray, wild-type, 635/667 nm (AID 1149); settings: COS7 hTOR1A-WT lysate, 635 nm fluorescence, higher = more signal
[9] = molecular target: Torsin-1A (Homo sapiens) (UniProt O14656); assay: small-molecule binders of mutant TOR1A in lysate, primary screen, cell lysate, small-molecule microarray, COS7 lysate, 635/667 nm fluorescence (AID 1150); settings: COS7 hTOR1A mutant lysate, 635 nm fluorescence, higher = more signal;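 also: score pools 667 nm emission and signal to noise measuring lysate protein binding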
[10] = test system: Sonic hedgehog protein (Shh); assay: small-molecule binders of Shh protein, primary screen, biochemical, small-molecule microarray, 635/667 nm fluorescence (AID 1151); settings: small-molecule microarray binding, 635 nm fluorescence; higher = more signal;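 also: Shh protein binding to compounds spotted on small-molecule microarray slides; score combines spot fluorescence intensity with signal-to-noise across triplicate slides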
[11] = E. coli DRC41 culture turbidity changes, primary screen, E. coli filamentation inducer project, strain DRC41, OD650, 48 h (AID 1152);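 also: E. coli MC1000 strain DRC41 lacking acrAB efflux pump and sulA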; settings: E. coli DRC41 (acrAB sulA), higher = more signal, called active from +8 up or from −8 down
[12] = small-molecule binders of probe aLefty1, primary screen, biochemical, small-molecule microarray, 635/667 nm fluorescence (AID 1153); settings: higher = more signal;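 also: score merges spot fluorescence with signal-to-noise ratio from the scanned slide images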
[13] = PSAC antagonists in infected red cells, primary screen, cell-based, P. falciparum Indochina, OD700, 1 h (AID 1154); settings: P. falciparum Indochina infected RBC osmotic lysis, higher = more signal, called active from +8 up or from −8 down
[14] = PSAC antagonists in infected red cells, primary screen, cell-based, P. falciparum Indochina, OD700, 2 h (AID 1155);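 also: lysis reports solute entry through the parasite surface anion channel PSAC; channel blockers reduce lysis of infected cells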; settings: P. falciparum Indochina infected erythrocytes, osmotic lysis OD700; higher = more signal, called active from +8 up or from −8 down
[15] = osmotic lysis modulators in infected erythrocytes, primary screen, PSAC antagonist project, cell-based, P. falciparum Indochina, OD700, 3 h (AID 1156); settings: higher = more signal, called active from +8 up or from −8 down
[16] = PSAC antagonists in infected red cells, primary screen, cell-based, P. falciparum Indochina, OD700, 18 h (AID 1157); settings: P. falciparum Indochina infected erythrocytes, osmotic lysis OD700, 18 h; higher = more signal, called active from +8 up or from −8 down
[17] = modulators of S6 phosphorylation in cells, primary screen, cell-based, A549, cytoblot, luminescence, serum-stimulated (AID 1158); settings: A549 phospho-S6 cytoblot, 5 h, higher = more signal;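 also: serum-stimulated A549 lung adenocarcinoma cells; signal is phosphorylated S6 detected by cytoblot immunostaining with HRP secondary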
[18] = molecular target: NADPH oxidase 2 (Homo sapiens) (UniProt P04839); assay: NOX2-dependent H2O2 signal modulators, primary screen, NOX inhibitor project, cell-based, HEK293-NOX2, PMA-stimulated, Amplex Red fluorescence (AID 1159); settings: 45 min, higher = more signal, called active from +8 up or from −8 down; also: test concentration not given here
[19] = molecular target: NADPH oxidase 4 (Homo sapiens) (UniProt Q9NPH5); assay: NOX4-dependent H2O2 signal modulators, primary screen, NOX inhibitor project, cell-based, HEK293-NOX4, tetracycline-induced, Amplex Red fluorescence (AID 1160); settings: 45 min, higher = more signal, called active from +8 up or from −8 down
[20] = molecular target: NADPH oxidase 5 (Homo sapiens) (UniProt Q96PH1); assay: NOX5-dependent H2O2 signal modulators, primary screen, NOX inhibitor project, cell-based, HEK293-NOX5, Amplex Red fluorescence (AID 1161); settings: HEK293-NOX5, ionomycin, 45 min, higher = more signal
NADPH oxidase 5 (Homo sapiens), sequence (Q96PH1 whole entry, looked up): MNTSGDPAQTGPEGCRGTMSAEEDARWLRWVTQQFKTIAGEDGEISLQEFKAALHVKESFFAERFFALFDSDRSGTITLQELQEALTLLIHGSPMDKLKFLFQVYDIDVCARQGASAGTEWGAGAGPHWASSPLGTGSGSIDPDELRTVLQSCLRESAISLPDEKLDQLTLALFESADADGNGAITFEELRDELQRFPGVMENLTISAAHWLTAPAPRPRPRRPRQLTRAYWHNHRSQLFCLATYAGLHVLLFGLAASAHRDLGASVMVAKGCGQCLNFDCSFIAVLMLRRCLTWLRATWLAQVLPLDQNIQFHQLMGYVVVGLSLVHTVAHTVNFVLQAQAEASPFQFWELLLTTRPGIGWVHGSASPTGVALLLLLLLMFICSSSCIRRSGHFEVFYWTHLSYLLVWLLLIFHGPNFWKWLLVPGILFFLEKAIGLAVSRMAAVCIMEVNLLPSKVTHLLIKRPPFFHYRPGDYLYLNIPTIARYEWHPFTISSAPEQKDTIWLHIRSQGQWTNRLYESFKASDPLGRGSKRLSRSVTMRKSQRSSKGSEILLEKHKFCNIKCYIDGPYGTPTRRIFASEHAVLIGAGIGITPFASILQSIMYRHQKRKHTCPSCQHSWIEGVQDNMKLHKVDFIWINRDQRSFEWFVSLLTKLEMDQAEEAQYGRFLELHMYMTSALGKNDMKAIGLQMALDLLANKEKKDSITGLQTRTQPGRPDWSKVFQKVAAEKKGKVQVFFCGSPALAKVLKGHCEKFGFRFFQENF

Torsin-1A (Homo sapiens), sequence (O14656 whole entry, looked up): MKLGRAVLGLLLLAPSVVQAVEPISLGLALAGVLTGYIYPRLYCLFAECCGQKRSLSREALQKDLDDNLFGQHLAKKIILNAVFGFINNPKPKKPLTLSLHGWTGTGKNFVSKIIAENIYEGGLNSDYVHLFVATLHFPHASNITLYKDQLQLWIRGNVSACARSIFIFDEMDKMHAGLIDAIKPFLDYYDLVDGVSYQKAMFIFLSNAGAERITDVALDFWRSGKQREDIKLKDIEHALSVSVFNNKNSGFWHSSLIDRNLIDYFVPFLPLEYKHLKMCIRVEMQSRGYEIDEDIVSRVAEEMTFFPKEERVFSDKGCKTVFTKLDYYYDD
NADPH oxidase 4 (Homo sapiens), sequence (Q9NPH5 whole entry, looked up): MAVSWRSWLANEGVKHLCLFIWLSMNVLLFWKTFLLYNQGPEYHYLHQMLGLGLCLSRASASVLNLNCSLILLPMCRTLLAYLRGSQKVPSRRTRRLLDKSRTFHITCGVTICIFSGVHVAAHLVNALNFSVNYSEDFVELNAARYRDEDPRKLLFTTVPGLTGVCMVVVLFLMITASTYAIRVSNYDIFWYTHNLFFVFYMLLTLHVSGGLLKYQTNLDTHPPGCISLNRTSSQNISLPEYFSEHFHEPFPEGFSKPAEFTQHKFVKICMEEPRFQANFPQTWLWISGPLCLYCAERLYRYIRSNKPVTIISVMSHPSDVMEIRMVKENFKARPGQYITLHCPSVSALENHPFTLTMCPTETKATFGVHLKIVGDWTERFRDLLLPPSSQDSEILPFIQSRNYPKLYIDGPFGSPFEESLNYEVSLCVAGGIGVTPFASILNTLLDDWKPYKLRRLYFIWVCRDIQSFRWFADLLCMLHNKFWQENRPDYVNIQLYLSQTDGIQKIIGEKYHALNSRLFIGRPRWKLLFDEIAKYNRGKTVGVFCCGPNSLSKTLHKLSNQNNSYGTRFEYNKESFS
Streptavidin (Streptomyces avidinii), sequence (P22629 whole entry, looked up): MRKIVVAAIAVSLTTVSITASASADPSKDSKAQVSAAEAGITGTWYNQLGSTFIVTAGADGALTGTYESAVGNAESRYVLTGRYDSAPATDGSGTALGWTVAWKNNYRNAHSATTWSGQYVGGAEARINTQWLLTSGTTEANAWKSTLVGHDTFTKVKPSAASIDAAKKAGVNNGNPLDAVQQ
NADPH oxidase 2 (Homo sapiens), sequence (P04839 whole entry, looked up): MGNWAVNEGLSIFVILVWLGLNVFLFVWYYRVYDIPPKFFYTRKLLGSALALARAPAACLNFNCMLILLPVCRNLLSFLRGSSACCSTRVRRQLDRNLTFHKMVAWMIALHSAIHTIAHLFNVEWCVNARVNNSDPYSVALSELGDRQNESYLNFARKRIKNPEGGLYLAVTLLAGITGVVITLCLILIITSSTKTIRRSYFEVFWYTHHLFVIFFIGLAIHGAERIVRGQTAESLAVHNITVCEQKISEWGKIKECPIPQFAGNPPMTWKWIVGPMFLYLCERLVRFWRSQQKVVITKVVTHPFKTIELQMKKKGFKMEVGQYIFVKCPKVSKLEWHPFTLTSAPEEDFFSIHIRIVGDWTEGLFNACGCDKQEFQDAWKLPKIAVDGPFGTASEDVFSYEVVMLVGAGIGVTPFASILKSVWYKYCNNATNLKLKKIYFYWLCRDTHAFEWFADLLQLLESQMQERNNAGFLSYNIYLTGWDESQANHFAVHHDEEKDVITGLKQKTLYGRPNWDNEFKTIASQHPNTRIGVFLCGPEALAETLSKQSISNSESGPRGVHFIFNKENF

## CCCCC(O)C1C=CC2C(=O)N(c3ccccc3)C(=O)C2N1Nc1ccc([N+](=O)[O-])cc1 (stereo not given)
[1]
  composite z-score: 0.044
[2]
  z-score: -3.32 (inactive)
[3]
  z-score: -2.08 (inactive)
[4]
  z-score: -0.219 (inactive)
[5]
  z-score: -0.176 (inactive)
[6]
  composite z-score: 0.736
[7]
  composite z-score: 0.215
[8]
  composite z-score: 0.47
[9]
  composite z-score: 0.482
[10]
  composite z-score: -0.61
[11]
  z-score: 0.372 (inactive)
[12]
  composite z-score: 0.683
[13]
  z-score: 14.2 (active)
[14]
  z-score: 1.38 (inactive)
[15]
  z-score: 0.371 (inactive)
[16]
  z-score: -1.06 (inactive)
[17]
  z-score: 0.581
[18]
  z-score: -1.08 (inactive)
[19]
  z-score: -1.65 (inactive)
[20]
  z-score: -0.302

## CN(C)CCCCNC(=O)[C@H]1C[C@H]2C(=O)NCC(=O)N2[C@H]1c1ccc(O)cc1
[1]
  composite z-score: -0.311
[2]
  z-score: 0.153 (inactive)
[3]
  z-score: 0.0384 (inactive)
[4]
  z-score: -0.943 (inactive)
[5]
  z-score: -0.489 (inactive)
[6]
  composite z-score: -0.761
[7]
  composite z-score: -0.344
[8]
  composite z-score: -0.0276
[9]
  composite z-score: 1.07
[10]
  composite z-score: 1.57
[11]
  z-score: 0.327 (inactive)
[12]
  composite z-score: -0.417
[13]
  z-score: 2.9 (inactive)
[14]
  z-score: 0.552 (inactive)
[15]
  z-score: 0.447 (inactive)
[16]
  z-score: 0.3 (inactive)
[17]
  z-score: -0.468
[18]
  z-score: 1.06 (inactive)
[19]
  z-score: 1.09 (inactive)
[20]
  z-score: 1.18

## COc1ccc([Si](C)(C)[C@H]2[C@H](CCO)O[C@@]3(C(=O)N(Cc4cccc(N5C(=O)c6ccccc6Oc6ccccc65)c4)c4ccccc43)[C@@H]2C)cc1
[1]
  composite z-score: 0.0511
[2]
  z-score: -6.96 (inactive)
[3]
  z-score: -0.365 (inactive)
[4]
  z-score: 0.716 (inactive)
[5]
  z-score: -1.1 (inactive)
[6]
  composite z-score: 0.4
[7]
  composite z-score: -0.05
[8]
  composite z-score: -0.412
[9]
  composite z-score: -0.54
[10]
  composite z-score: 0.734
[11]
  z-score: 0.253 (inactive)
[12]
  composite z-score: 0.119
[13]
  z-score: 2.63 (inactive)
[14]
  z-score: 2.78 (inactive)
[15]
  z-score: 0.979 (inactive)
[16]
  z-score: 1.6 (inactive)
[17]
  z-score: 0.87
[18]
  z-score: -1.93 (inactive)
[19]
  z-score: 2.27 (inactive)
[20]
  z-score: 1.1

## COC(=O)[C@H](Cc1ccc(O)cc1)N[C@@H](/C=C/C1CC1)[C@H](O)Cc1ccccc1
[1]
  composite z-score: -0.377
[2]
  z-score: -0.794 (inactive)
[3]
  z-score: 0.814 (inactive)
[4]
  z-score: 7.92 (inactive)
[5]
  z-score: 1.6 (inactive)
[6]
  composite z-score: -0.295
[7]
  composite z-score: -0.153
[8]
  composite z-score: -0.474
[9]
  composite z-score: 0.0615
[10]
  composite z-score: -0.142
[11]
  z-score: -0.571 (inactive)
[12]
  composite z-score: -0.275
[13]
  z-score: 0.963 (inactive)
[14]
  z-score: 0.496 (inactive)
[15]
  z-score: 0.098 (inactive)
[16]
  z-score: -0.0396 (inactive)
[17]
  z-score: -0.557
[18]
  z-score: 0.0285 (inactive)
[19]
  z-score: 0.516 (inactive)
[20]
  z-score: -0.929

## CC(C)NC(=O)[C@@]1(C)c2ccccc2C(=O)N(Cc2ccccc2)[C@H]1c1ccc(CO)cc1
[1]
  composite z-score: -0.442
[2]
  z-score: -2.24 (inactive)
[3]
  z-score: 0.0156 (inactive)
[4]
  z-score: -0.592 (inactive)
[5]
  z-score: -1.08 (inactive)
[6]
  composite z-score: -1.23
[7]
  composite z-score: -0.312
[8]
  composite z-score: 0.654
[9]
  composite z-score: 1.39
[10]
  composite z-score: 0.504
[11]
  z-score: 1.31 (inactive)
[12]
  composite z-score: -0.0796
[13]
  z-score: 4.68 (inactive)
[14]
  z-score: -0.883 (inactive)
[15]
  z-score: -0.171 (inactive)
[16]
  z-score: -0.851 (inactive)
[17]
  z-score: 1.64
[18]
  z-score: -1.34 (inactive)
[19]
  z-score: 0.485 (inactive)
[20]
  z-score: 0.872

## COC(=O)[C@]1(CCC(=O)OC(C)(C)C)N=C(c2ccc(OCCCO)cc2)O[C@@H]1c1ccccc1N=[N+]=[N-]
[1]
  composite z-score: 0.827
[2]
  z-score: -2.64 (inactive)
[3]
  z-score: -0.192 (inactive)
[4]
  z-score: 0.834 (inactive)
[5]
  z-score: 0.154 (inactive)
[6]
  composite z-score: -0.0444
[7]
  composite z-score: -0.0658
[8]
  composite z-score: 0.154
[9]
  composite z-score: 0.0612
[10]
  composite z-score: 0.886
[11]
  z-score: -0.725 (inactive)
[12]
  composite z-score: 0.0591
[13]
  z-score: 30.9 (active)
[14]
  z-score: 25.9 (active)
[15]
  z-score: 1.64 (inactive)
[16]
  z-score: 5.32 (inactive)
[17]
  z-score: -0.328
[18]
  z-score: -1.41 (inactive)
[19]
  z-score: -0.601 (inactive)
[20]
  z-score: -2.4

## O=C1O[C@@H](c2ccccc2)[C@@H](c2ccccc2)N2[C@@H](c3ccc(OCCO)cc3)[C@]3(C(=O)Nc4ccc(C#CC5(O)CCCCCC5)cc43)[C@@H](C(=O)O)[C@H]12
[1]
  composite z-score: 0.213
[2]
  z-score: -0.72 (inactive)
[3]
  z-score: -0.448 (inactive)
[4]
  z-score: -0.0246 (inactive)
[5]
  z-score: 0.371 (inactive)
[6]
  composite z-score: 0.351
[7]
  composite z-score: -0.0695
[8]
  composite z-score: 0.562
[9]
  composite z-score: 0.695
[10]
  composite z-score: 0.633
[11]
  z-score: 1.87 (inactive)
[12]
  composite z-score: -0.0862
[13]
  z-score: -1.17 (inactive)
[14]
  z-score: -0.927 (inactive)
[15]
  z-score: -8.35 (active)
[16]
  z-score: -0.76 (inactive)
[17]
  z-score: 0.169
[18]
  z-score: 2.21 (inactive)
[19]
  z-score: -0.56 (inactive)
[20]
  z-score: 0.314

## CCOC(=O)C[C@H]1[C@H](OC(=O)Cc2ccc3c(c2)OCO3)[C@@H](NC(=O)c2ccc3ccccc3n2)c2cc(OCCCO)ccc2N1C(=O)Cc1ccc(OC)cc1
[1]
  composite z-score: 0.0586
[2]
  z-score: -1.01 (inactive)
[3]
  z-score: -0.885 (inactive)
[4]
  z-score: 3.29 (inactive)
[5]
  z-score: 0.637 (inactive)
[6]
  composite z-score: 0.417
[7]
  composite z-score: -0.101
[8]
  composite z-score: 0.509
[9]
  composite z-score: 0.744
[10]
  composite z-score: 0.902
[11]
  z-score: 2.14 (inactive)
[12]
  composite z-score: -0.0573
[13]
  z-score: 21.8 (active)
[14]
  z-score: 5.31 (inactive)
[15]
  z-score: -0.997 (inactive)
[16]
  z-score: 0.0217 (inactive)
[17]
  z-score: 2.03
[18]
  z-score: -1.47 (inactive)
[19]
  z-score: 0.824 (inactive)
[20]
  z-score: 0.159
